This is a sample that favours compounds with a hit; in the whole collection about 2.5% have one here.
GRK2 aptamer HTS – inhibitors of human GRK2 displacing RNA aptamer; P25098; bead flow cytometry, FAM-aptamer displacement from GRK2; inhibition of aptamer binding, % at 10 µM; actives 0.59% (n = 330,000);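 active means inhibition of aptamer binding above 40%, roughly 3 SD of noise, on plates passing a quality check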;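 further: median bead fluorescence of bound FAM aptamer so fluorescent compounds give negative values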
MEKK2mut PB1 HTS – signal of MEK5 binding to mutant human MEKK2 PB1 domain; actives 0.35% (n = 290,000); percent response, % at 10 µM; bead flow cytometry, Alexa488-MEK5 binding to MEKK2 mutant; in the data active means percent response above about 24%, passing the limit was not always enough
MEKK2wt PB1 HTS – raises or lowers MEK5 binding to wildtype human MEKK2 PB1 domain | actives 1.1% (n = 290,000) | Q9Y2U5 | binding response (% of control), % at 10 µM | AID 1531 | bead flow cytometry, Alexa488-MEK5 binding to MEKK2 WT; actives lie on both sides; in the data active means binding response below about 67% or above about 130%
MEKK3 PB1 HTS – raises or lowers MEK5 binding to the human MEKK3 PB1 domain. Q99759. bead-based flow cytometry, Alexa488-MEK5 binding to MEKK3; actives lie on both sides; 0 = blocked by unlabeled MEK5, 100 = vehicle. binding response (% of control), % at 10 µM. actives 1.4% (n = 290,000). AID 1529;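 active means binding response more than 3 SD above or below the average of its plate-row segment, actives on both sides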;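 further: Alexa488 bead fluorescence after subtracting the streptavidin-only scavenger bead signal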
Target sequence (Q99759 whole entry, looked up, the tested form may be a part): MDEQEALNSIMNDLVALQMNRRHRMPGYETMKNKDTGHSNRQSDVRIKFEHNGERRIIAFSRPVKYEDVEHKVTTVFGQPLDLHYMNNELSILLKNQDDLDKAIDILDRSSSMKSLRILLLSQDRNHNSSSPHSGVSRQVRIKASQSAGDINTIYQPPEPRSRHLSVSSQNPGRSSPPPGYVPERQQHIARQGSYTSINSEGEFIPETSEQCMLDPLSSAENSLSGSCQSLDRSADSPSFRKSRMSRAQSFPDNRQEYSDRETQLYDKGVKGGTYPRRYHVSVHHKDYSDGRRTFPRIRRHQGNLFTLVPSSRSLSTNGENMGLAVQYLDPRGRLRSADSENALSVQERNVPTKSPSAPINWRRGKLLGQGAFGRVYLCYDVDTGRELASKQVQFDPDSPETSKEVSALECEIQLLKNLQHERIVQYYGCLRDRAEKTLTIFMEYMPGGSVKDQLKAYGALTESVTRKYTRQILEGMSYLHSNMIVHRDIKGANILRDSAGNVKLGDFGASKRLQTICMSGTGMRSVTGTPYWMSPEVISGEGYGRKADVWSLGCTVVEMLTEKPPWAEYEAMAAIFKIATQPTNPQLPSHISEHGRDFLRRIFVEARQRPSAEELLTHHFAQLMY
MEKK2wt confirm – raises or lowers MEK5 binding to wildtype human MEKK2, retest | shares compounds with MEKK3 PB1 HTS | binding response (% of control), % at 10 µM | actives 2.4% (n = 5,900) | AID 1892 | bead flow cytometry, Alexa488-MEK5 binding to MEKK2 WT; actives lie on both sides; in the data active means binding response below about 16% or above about 210%; inactive means in between
MEKK2mut confirm – signal of MEK5 binding to mutant human MEKK2, retest. actives 2% (n = 5,900). percent response, % at 10 µM. bead flow cytometry, Alexa488-MEK5 binding to MEKK2 mutant. shares compounds with MEKK3 PB1 HTS; in the data active means percent response mostly above about 71%, no sharp cut-off; inactive means mostly below about 38%;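 further: higher means compound restores mutant binding toward wildtype level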
MEKK3-MEK5 inh – MEKK3-MEK5 PB1 inhibition, single concentration confirmation; shares compounds with MEKK3 PB1 HTS; bead flow cytometry, Alexa488-MEK5 binding to MEKK3; active compounds read low; binding response (% of control), % at 10 µM; actives 1.8% (n = 5,900); AID 1894;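 active means binding response below 72% of control, or above a set upper limit, though filed actives all read lower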;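 further: 100% = DMSO only wells and 0% = binding blocked by excess unlabeled MEK5; lower values mean stronger disruption of MEK5 binding to MEKK3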
* hit, by the source's call; . = not tested or not shown; [ ] = another dose, or the depositor's remark.

SMILES	GRK2 aptamer HTS	MEKK2mut PB1 HTS	MEKK2wt PB1 HTS	MEKK3 PB1 HTS	MEKK2wt confirm	MEKK2mut confirm	MEKK3-MEK5 inh
Cc1ccccc1C(=O)Nc1ccnn1C1CCN(C2CCSCC2)CC1	0	6	107	104	.	.	.
CCOc1cc(N2CCOCC2)c(OCC)cc1NC(=O)c1[nH]c(C)c(C(C)=O)c1C	3	.	.	.	.	.	.
CC(=O)c1c(C)[nH]c(C(=O)NC2=NCCS2)c1C	3	-14	3.0*[inhibitor]	2.0*[inhibitor]	1.0*[inhibitor]	-29	2.0*
CCC(=O)N=c1sc2cc([N+](=O)[O-])ccc2n1CCOC	2	-2	99	100	.	.	.
CN(CC(=O)NCC1CCCCC1)CC(=O)Nc1ccccc1Br	0	.	.	.	.	.	.
Cc1sc2nc(C(C)C)nc(SCC(=O)NCc3ccco3)c2c1C	0	-40	-6.0*[inhibitor]	-1.0*[inhibitor]	100	2	104
COCCNC(=O)c1cn(C)c2ccccc2c1=O	1	-14	74	70*[inhibitor]	98	-8	96
Cc1cc(C)cc(Oc2ccc(NC(=O)C3CC=CCC3C(=O)O)cc2)c1 (stereo not drawn)	11	-4	87	75*[inhibitor]	102	-3	101
Cc1cccc(C)c1NC(=O)C1(N(Cc2ccco2)C(=O)Cn2nnnc2N)CCCCC1	1	0	102	108	.	.	.
O=C(CN1C(=O)NC2(CCCC2)C1=O)NNC(=O)c1ccccc1	0	.	.	.	.	.	.
O=C1CCN(Cc2cccnc2)CCN1[C@H](CO)Cc1ccccc1	1	-6	102	101	.	.	.
Cc1ccc(C2=N/C(=C/c3cccs3)C(=O)N2Nc2ccccc2)cc1	5	-15	52*[inhibitor]	81	55	-18	91
Cc1ccccc1OCC(=O)Nc1ccc(S(=O)(=O)Nc2ccccn2)cc1	4	0	109	136*	96	1	100
Cc1ccc(O)c(O)c1	0	1	99	99	.	.	.
CCN(C(=O)CSc1nnc(C)c(=O)[nH]1)c1cccc2ccccc12	0	.	.	.	.	.	.
COc1cccc(CNC(=O)CCCn2nc(C)c3c(C)n(-c4ccc(C)cc4)nc3c2=O)c1OC	0	7	105	105	.	.	.
CCN(CC)C1CCN(Cc2cn[nH]c2-c2ccc(OC)c(F)c2)C1 (stereo not drawn)	0	26	132	104	.	.	.
CSc1ccc(/C=N/N2CCN(Cc3ccc(Cl)cc3)CC2)cc1	0	-46	4.0*[inhibitor]	3.0*[inhibitor]	105	-1	103
CCC(CC)NC(=O)COC(=O)c1ccc(OCc2ccc(C(C)=O)cc2OC)c(OC)c1	0	-2	98	97	.	.	.
Cc1cccc(NC(=O)COC(=O)Cc2cccc(C(F)(F)F)c2)c1C	0	1	117	145*	103	8	103
CN1C2=CC=CC=CC2=[N+](C)C12C=CC(=[N+]([O-])[O-])C=C2[N+](=O)[O-] (stereo not drawn)	3	-7	91	95	.	.	.
O=c1c2ccccc2nc(-c2ccc(F)cc2)n1NCc1ccccc1O	0	-1	106	107	.	.	.
CCn1c(C)nc2cc(C(=O)NNC(=S)Nc3ccc(F)cc3)ccc21	0	8	101	103	.	.	.
O=[N+]([O-])c1cccc(-c2cn3nc(-c4ccccc4)c(-c4ccccc4)nc3n2)c1	14	-14	67	91	.	.	.
